Test results: PubChem BioAssay (NCI)
Compounds without any hit were thinned out: in the full panel of roughly 83,000, 20% have a hit.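 Negative percent growth values reflect cell death: -40 means 40% of the cells present at the start died, and -100 means all died.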 Activity calls are given as the source filed them. Rule for the calls: active = growth percent below 10; inactive = the rest.

System: A498 renal
Test: NCI-60 one-dose screen, 48 h (100 = growth as untreated, 0 = no growth, -100 = all killed)
Settings: 10 µM unless noted

SMILES	growth
C[C@@H](c1ccc2c(c1)[nH]c1ccc(Cl)cc12)c1nc2ccccc2[nH]1	111% (inactive)
Cc1nnc(/N=C2\NC(=O)/C(=C/C=C/c3ccccc3)S2)s1	65.3% (inactive)
CCOC(=O)CSSCC(=O)OCC	118% (inactive)
O=C(/C=C1\C(=O)N(Cc2ccc([N+](=O)[O-])cc2)c2ccccc21)c1ccc(OCCN2CCCCC2)cc1	56.6% (inactive)
COc1cc2cc3cc4cc(OC)c(OC)cc4c(C)[n+]3cc2cc1OC (tested in a mixture with another compound)	93.6% (inactive)
O=C(/C=C1\C(=O)N(Cc2ccccc2)c2ccccc21)c1ccc(OCCN2CCCCC2)cc1	68.4% (inactive)
O=C1/C(=C\c2cn(-c3nc(N4CCOCC4)nc(N4CCOCC4)n3)c3ccccc23)c2ccccc2N1c1c(Cl)cccc1Cl	-43.7% (active)
Cc1c(Cc2ccccc2)c(=O)oc2c(C)c(OCC(=O)n3nc(C#N)cc3N)ccc12	126% (inactive)
CC(=O)OCC1O[C@@H](OC(C)=O)[C@@H](NC(=O)NS(=O)(=O)c2ccccc2)C(OC(C)=O)[C@@H]1OC(C)=O (some centres not stated)	71.9% (inactive)
CC(=O)Nc1nc(C)c(C(=O)N/N=C/N2CCCCC2)s1	119% (inactive)
COc1ccc(/C=N/c2cc(C(C)(C)C)nn2-c2ccccc2)cc1	103% (inactive)
CC[C@H](Nc1ncnc2nc[nH]c12)c1nc2cccc(NCc3ccc(C(=O)NO)nc3)c2c(=O)n1-c1ccccc1	54.2% (inactive)
COc1ccc(CN2C(=O)/C(=C\C(=O)c3ccc(OCCN4CCCC4)cc3)c3ccccc32)cc1	88.8% (inactive)
CCC(C)C1NC(=O)C(CC(C)C)NC(=O)C(C)NC(=O)C(C(C)C)NC(=O)C(CCCCN)NC(=O)C(CC(C)C)NC(=O)C(C(C)C)NC(=O)[C@H](C)NC(=O)C(C(C)CC)NC(=O)C(CCCN=C(N)N)NC(=O)C(CCCCN)NC(=O)C(CCCN=C(N)N)NC(=O)C(CCCCN)NC(=O)C([C@H](C)CC)NC(=O)C(CCCCN)NC1=O (some centres not stated)	20.8% (inactive)

System: CCRF-CEM leukemia
Test: as above
Settings: 10 µM

SMILES	growth
O=C(Oc1ccccc1)c1ccccc1Cl	-11.9% (active)
COc1ccc(-c2nc(SCC(C)C)nc(Nc3ccc(C(=O)O)cc3)c2C#N)cc1	89.2% (inactive)
Cc1nnc(/N=C2\NC(=O)/C(=C/C=C/c3ccccc3)S2)s1	29.8% (inactive)
O=C(O)c1ccc(Br)nc1	95.7% (inactive)
O=C(O)c1ccc(-c2nn(-c3ccc(C(=O)O)cc3)cc2CNc2ccc(Br)cc2)cc1	101% (inactive)
NC(N)=N/N=C/c1cccc(Br)c1	101% (inactive)
C=CCNC(=S)NNc1ccc([N+](=O)[O-])cn1	71.2% (inactive)
CCCC(=O)Nc1ccccc1C(=O)O	104% (inactive)
COc1cc2cc3cc4cc(OC)c(OC)cc4c(C)[n+]3cc2cc1OC (tested in a mixture with another compound)	51.8% (inactive)
COc1ccc(-c2nc(N)n(C(=S)Nc3ccccc3)n2)cc1	98.7% (inactive)
Nc1ccc(N=Nc2ccccc2)c2cc(S(=O)(=O)O)ccc12	99.9% (inactive)
O=C(C(=O)N1CCOCC1)c1ccc(O[C@H]2O[C@H](CO)[C@@H](O)[C@H](O)[C@@H]2O)cc1	109% (inactive)
O=C(/C=C1\C(=O)N(Cc2ccccc2)c2ccccc21)c1ccc(OCCN2CCCCC2)cc1	1.17% (active)
CCCCCCNC(=O)Oc1ccc(/C(=C(/C)Cc2ccc(OC)cc2)c2ccc(OCCN(C)C)cc2)cc1	48.2% (inactive)
COc1ccc(-c2nc(SCC(C)C)nc(Nc3ccc(C)cc3)c2C#N)cc1	52.9% (inactive)
CCOC(=O)C1CCCN1C(=O)C1(NC(C)=O)CCCC1 (configuration not stated)	97.4% (inactive)
CCOC(=O)C1=NN(c2ccccc2)C2=NC(=O)/C(=C\c3cn(-c4ccccc4)nc3-c3cc4ccccc4o3)C(=O)N12	95.8% (inactive)

SMILES	growth
CC1=C(C)C[C@]2(C(=O)O[C@H]3CCCC[C@@H]32)[S@](=O)C1	105% (inactive)
CC(=N\N=C(N)N)/C(=N/N=C(N)N)c1ccccc1	32.2% (inactive)
O=C1/C(=C\c2cn(-c3nc(N4CCOCC4)nc(N4CCOCC4)n3)c3ccccc23)c2ccccc2N1c1c(Cl)cccc1Cl	64.5% (inactive)
Cc1ccc(CC(=O)O)c(C)c1	101% (inactive)
N=C(N)N=Nc1ccc(NN=C(N)N)cc1	96.3% (inactive)
CCCNC(=O)Oc1ccc(/C(=C(/C)Cc2ccc(OC)cc2)c2ccc(OCCN3CCCCC3)cc2)cc1	70.8% (inactive)
CCCCN(CCCC)CCCNc1c2c(nc3ccc(Cl)cc13)CCCC2	98.1% (inactive)
CCCCCCCCCCN1CC2CCCCC2C1 (configuration not stated)	46.1% (inactive)
N=C(N)N=Nc1ccc(NN=C(N)N)c2ccccc12	101% (inactive)
Cc1c(Cc2ccccc2)c(=O)oc2c(C)c(OCC(=O)n3nc(C#N)cc3N)ccc12	99.6% (inactive)
Cc1ccc(NCc2cn(-c3ccc(C(=O)O)cc3)nc2-c2ccc(C(=O)O)cc2)cc1	104% (inactive)
CC(C)CSc1nc(-c2ccc(F)cc2)c(C#N)c(N2CCCCC2)n1	94.4% (inactive)
CC[C@H](Nc1ncnc2nc[nH]c12)c1nc2cccc(NCc3ccc(C(=O)NO)nc3)c2c(=O)n1-c1ccccc1	19.6% (inactive)
COc1ccc(CN2C(=O)/C(=C\C(=O)c3ccc(OCCN4CCCC4)cc3)c3ccccc32)cc1	2.08% (active)
COC1=C(OC)C(=O)c2ccccc2C1=O	61.6% (inactive)
CCC(C)C1NC(=O)C(CC(C)C)NC(=O)C(C)NC(=O)C(C(C)C)NC(=O)C(CCCCN)NC(=O)C(CC(C)C)NC(=O)C(C(C)C)NC(=O)[C@H](C)NC(=O)C(C(C)CC)NC(=O)C(CCCN=C(N)N)NC(=O)C(CCCCN)NC(=O)C(CCCN=C(N)N)NC(=O)C(CCCCN)NC(=O)C([C@H](C)CC)NC(=O)C(CCCCN)NC1=O (some centres not stated)	8.98% (active)
